# Source: the supplement of paper PMC7695840
# Counter-ions that a name gives are not always drawn.
# Tested on: Staphylococcus aureus MW2 delta-mecA (mecA-)
# Experiment: normalized GFP fluorescence (growth of mecA- strain) (fraction of control range); higher = more growth of mecA- strain
# Conditions: compound concentration: 150 uM; cefoxitin: subinhibitory; fluorescent label: GFP
# Outline: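 Two pre-induced S. aureus MW2 strains, one with the gene labeled by DsRed and one lacking it labeled by GFP, were mixed 1:1 in LB with a subinhibitory antibiotic dose set daily. The mix went at 5 µL/well onto 150 μM compound (1.5% DMSO) in 1536-well plates, single replicate, and grew unshaken 20 h at 37 °C, 90% humidity. DsRed (540/590) and GFP (485/520) values were scaled per plate between single-strain control medians, and plates with high untreated ratios or rows with DsRed/GFP >10 were left out.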
row,Compound,normalized GFP fluorescence
1,CNc1ccc(C(=O)CC(O)CCC(C)C2OC(=O)CC(O)CC(=O)CC(O)CC(O)CC(O)CC(O)CC3(O)CC(O)C(C(=O)OC)C(CC(O[C@@H]4O[C@H](C)[C@@H](O)[C@H](N)[C@@H]4O)/C=C/C=C/C=C/C=C/C=C/C=C/C=C/C2C)O3)cc1.COC(=O)C1C(O)CC2(O)CC(O)CC(O)CC(O)CC(O)CC(=O)CC(O)CC(=O)OC(C(C)CCC(O)CC(=O)c3ccc(N)cc3)C(C)/C=C/C=C/C=C/C=C/C=C/C=C/C=C/C(O[C@@H]3O[C@H](C)[C@@H](O)[C@H](N)[C@@H]3O)CC1O2 (stereo partly drawn),0.675
2,O=P1(N(CCCl)CCCl)NCCCO1 (stereo not drawn),0.58
3,CC1(C)C(C=C(Cl)Cl)C1C(=O)OCc1cccc(Oc2ccccc2)c1 (stereo not drawn),0.134
4,CC[C@H]1CN2CCc3cc(OC)c(OC)cc3[C@@H]2C[C@@H]1C[C@H]1NCCc2cc(OC)c(OC)cc21,0.439
5,CN1C(=O)CCS(=O)(=O)C1c1ccc(Cl)cc1 (stereo not drawn),0.212
6,C#CCN(C)[C@H](C)Cc1ccccc1,0.853
7,C[N+]1([O-])[C@@H]2CC[C@H]1C[C@@H](OC(=O)C(CO)c1ccccc1)C2 (stereo partly drawn),0.483
8,CCOC(=O)c1cncn1C(C)c1ccccc1 (stereo not drawn),0.248
9,COC(=O)C(c1ccccc1)C1CCCCN1 (stereo not drawn),0.277
10,CC(C)N(CCC(C(N)=O)(c1ccccc1)c1ccccn1)C(C)C (stereo not drawn),0.541
11,CN1C[C@H](C(=O)N[C@]2(C)O[C@@]3(O)[C@@H]4CCCN4C(=O)[C@H](Cc4ccccc4)N3C2=O)C[C@@H]2c3cccc4[nH]cc(c34)C[C@H]21,0.246
12,C=CCN1CC[C@]23c4c5ccc(O)c4O[C@H]2C(=O)CC[C@@]3(O)[C@H]1C5,0.642
13,CC(C)[N+](C)(CCC(C(N)=O)(c1ccccc1)c1ccccc1)C(C)C,0.202
14,COc1ccc2c(c1)[C@]13CCCC[C@@H]1[C@H](C2)N(C)CC3,0.241
15,O=C1CN=C(c2ccccc2Cl)c2cc([N+](=O)[O-])ccc2N1,0.145
16,CNCC(=O)c1ccc(O)c(O)c1 [Adrenalone HCl],0.708
17,CC(C)C[C@H]1C(=O)N2CCC[C@H]2[C@]2(O)O[C@](NC(=O)[C@@H]3C=C4c5cccc6[nH]c(Br)c(c56)C[C@H]4N(C)C3)(C(C)C)C(=O)N12,0.246

row,Compound,normalized GFP fluorescence
1,O=P1(NCCCl)OCCCN1CCCl (stereo not drawn),0.399
2,CC(NC(C)(C)C)C(=O)c1cccc(Cl)c1 (stereo not drawn) [Amfebutamone (Bupropion)],0.395
3,NC(=O)C[S+]([O-])C(c1ccccc1)c1ccccc1 (stereo not drawn),0.716
4,O=c1[nH]c2ccccc2n1CCCN1CCC(n2c(=O)[nH]c3cc(Cl)ccc32)CC1 [Domperidone (Motilium)],0.0985
5,CC[C@@H](c1cccc(O)c1)[C@@H](C)CN(C)C,0.313
6,Oc1cccc2cccnc12,0.00976
7,CCC1(c2ccc(N)cc2)CCC(=O)NC1=O (stereo not drawn),0.425
8,CC(O)(CS(=O)(=O)c1ccc(F)cc1)C(=O)Nc1ccc(C#N)c(C(F)(F)F)c1 (stereo not drawn) [Bicalutamide (Casodex)],0.0167
9,CCN(C(C)=O)c1cccc(-c2ccnc3c(C#N)cnn23)c1,0.782
10,C#C[C@]1(O)C=C[C@H]2[C@@H]3CCC4=CC(=O)CC[C@@H]4[C@H]3CC[C@@]21CC [Gestodene],0.342
11,C[C@@H]1CC[C@H]2[C@@H](C)C(=O)O[C@@H]3O[C@@]4(C)CC[C@@H]1[C@]32OO4 [Artemisinin],0.505
12,CC[C@H](C)[C@H]1O[C@]2(C=C[C@@H]1C)C[C@@H]1C[C@@H](C/C=C(\C)[C@@H](O[C@H]3C[C@H](OC)[C@@H](O[C@H]4C[C@H](OC)[C@@H](O)[C@H](C)O4)[C@H](C)O3)[C@@H](C)/C=C/C=C3\CO[C@@H]4[C@H](O)C(C)=C[C@@H](C(=O)O1)[C@]34O)O2.CO[C@H]1C[C@H](O[C@H]2[C@H](C)O[C@@H](O[C@@H]3/C(C)=C/C[C@@H]4C[C@@H](C[C@]5(C=C[C@H](C)[C@@H](C(C)C)O5)O4)OC(=O)[C@@H]4C=C(C)[C@@H](O)[C@H]5OC/C(=C\C=C\[C@@H]3C)[C@]54O)C[C@@H]2OC)O[C@@H](C)[C@@H]1O,0.294
13,CNC(C)(C)Cc1ccccc1,0.75
14,C[C@@H]1O[C@@H](O[C@@H]2C=C3CC[C@@H]4[C@H](CC[C@]5(C)[C@@H](c6ccc(=O)oc6)CC[C@]45O)[C@@]3(C)CC2)[C@H](O)[C@H](O)[C@H]1O,0.198
15,CC[C@@H](C(N)=O)N1CCCC1=O,0.416
16,CN1[C@@H]2C[C@@H](OC(=O)[C@H](CO)c3ccccc3)C[C@H]1[C@@H]1O[C@@H]12,0.83
